The campaign covered roughly 310,000 compounds. About 2,200 (0.71%) showed an effect of 50% or more. Effects have a minus sign here. This is one part of a sample in which strong results are shown more often than they occur.
Molecular target: human ether-à-go-go-related gene (hERG) potassium channel (human, UniProt Q12809)
Assay: primary screen, population patch clamp on CHO cells stably expressing hERG; higher = less effect of the substance

Sequence of human ether-à-go-go-related gene (hERG) potassium channel (Q12809 whole entry, looked up): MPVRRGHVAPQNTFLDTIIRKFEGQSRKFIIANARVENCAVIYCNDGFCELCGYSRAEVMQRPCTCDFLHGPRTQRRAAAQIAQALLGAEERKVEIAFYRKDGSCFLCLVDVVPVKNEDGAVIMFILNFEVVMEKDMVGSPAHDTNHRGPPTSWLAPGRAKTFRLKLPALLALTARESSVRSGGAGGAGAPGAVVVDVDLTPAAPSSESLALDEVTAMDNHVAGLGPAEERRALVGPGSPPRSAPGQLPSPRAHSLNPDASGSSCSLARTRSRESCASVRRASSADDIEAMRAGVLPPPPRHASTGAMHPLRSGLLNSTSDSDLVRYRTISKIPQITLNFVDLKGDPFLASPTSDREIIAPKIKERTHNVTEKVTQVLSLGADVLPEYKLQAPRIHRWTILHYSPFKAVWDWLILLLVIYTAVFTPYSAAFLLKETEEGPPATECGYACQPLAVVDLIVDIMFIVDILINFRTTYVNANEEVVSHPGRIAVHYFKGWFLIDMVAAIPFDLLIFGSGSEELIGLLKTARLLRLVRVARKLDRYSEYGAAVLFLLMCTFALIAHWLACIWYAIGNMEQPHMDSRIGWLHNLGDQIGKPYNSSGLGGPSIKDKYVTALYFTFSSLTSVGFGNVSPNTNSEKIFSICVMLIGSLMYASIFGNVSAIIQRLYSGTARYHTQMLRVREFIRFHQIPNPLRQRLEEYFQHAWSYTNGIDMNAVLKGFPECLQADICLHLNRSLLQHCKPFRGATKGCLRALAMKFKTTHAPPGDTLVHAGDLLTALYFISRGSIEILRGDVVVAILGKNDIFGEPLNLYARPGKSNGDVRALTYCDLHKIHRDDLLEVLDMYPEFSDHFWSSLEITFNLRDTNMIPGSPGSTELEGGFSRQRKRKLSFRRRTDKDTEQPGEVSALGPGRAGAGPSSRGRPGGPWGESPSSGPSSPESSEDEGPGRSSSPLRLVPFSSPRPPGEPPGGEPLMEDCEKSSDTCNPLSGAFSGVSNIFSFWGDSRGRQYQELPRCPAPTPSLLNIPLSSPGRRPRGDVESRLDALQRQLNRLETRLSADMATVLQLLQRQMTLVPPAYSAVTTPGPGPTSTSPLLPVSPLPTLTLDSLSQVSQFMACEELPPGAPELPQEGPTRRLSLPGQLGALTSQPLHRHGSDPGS

SMILES	hERG current change (%, negative = inhibition) at 1uM
COc1ccccc1-c1csc(NC(=O)c2ccc(N3C(=O)CCC3=O)cc2)n1	5.85%
O=C(Oc1ccc2ccccc2c1)c1ccco1	-0.657%
CCOC(=O)c1sc(NC(=S)NC(=O)c2cccc(Cl)c2)c(C(=O)OCC)c1C	1.03%
Cc1ccc(C)c(N2CCN(C(=O)c3ccc(Cn4c(=O)[nH]c5ccccc5c4=O)cc3)CC2)c1	11.6%
Brc1ccc2c(c1)OCCOCCOCCOCCOCCOCCO2	-60%
CN(C)C(=O)Oc1ccc(OC(=O)c2ccccc2)cc1	10.4%
NC(=O)Nc1ccccc1C(=O)NCCc1ccccc1	9.22%
O=C(NCCCN1CCOCC1)c1sc2cc(Cl)ccc2c1Cl	6.47%
CCCCN1C(=O)C(=O)N(CC(=O)NC2CCCc3ccccc32)C1=O (centres unmarked)	8.35%
COc1ccc(CC2(CO)CCN(C(C)COc3ccccc3)CC2)cc1 (centres unmarked)	-68.4%
O=C(O)CC1(CC(=O)Nc2ccc(C(F)(F)F)cc2)CCCC1	15.6%
COc1cc(CNCCc2ccc(S(N)(=O)=O)cc2)ccc1OCc1ccc(Cl)cc1.Cl	-1.77%
O=C(c1c(F)cccc1F)N1CCN(c2ncccn2)CC1	12.5%
CCOC(=O)CC1(NC(=O)c2cc(COc3cccc(OC)c3)on2)CCCCC1	10.3%
Cc1ccccc1NC(=O)N1CCN(C/C=C/c2ccccc2)CC1	11%
Cc1ccccc1C(=O)Nc1ccnn1C1CCN(CC2CC=CCC2)CC1 (centres unmarked)	-33.5%
COc1ccccc1C1=NCc2nnc(CSC)n2-c2ccc(Cl)cc21	0.0726%
O=C(NCCN1CCOCC1)c1ccc(CS(=O)(=O)c2ccc(Br)cc2)o1	-0.189%
O=C(c1ccccc1F)N1CCN(c2ccc([N+](=O)[O-])c3ncccc23)CC1	-38.7%
O=C(CCSc1ccccc1)OCn1nnc2ccccc2c1=O	13.7%
OCC1(Cc2ccccc2)CCCN(Cc2cn[nH]c2-c2ccccc2)C1 (centres unmarked)	6.96%
O=[N+]([O-])c1ccc(N2CCCCC2)cn1	13.9%
Cc1cccc(CN2CCCC(C(=O)c3ccc(C(F)(F)F)cc3)C2)n1 (centres unmarked)	-40%

SMILES	hERG current change (%, negative = inhibition) at 1uM
O=C(CN1CCOCC1)Nc1ncc(Br)cc1Br	4.34%
CCC(C)N(C(=O)COC(=O)c1ccccc1SCC(=O)N1CCCC1)C1CCS(=O)(=O)C1 (centres unmarked)	11.9%
Cc1cccc(N2CCN(Cc3nc(-c4cccc(Cl)c4)oc3C)CC2)n1	-7.13%
CC(C)(C)c1ccc(CSc2cnn(C(C)(C)C)c(=O)c2Cl)cc1	15.7%
CCN(Cc1ccccc1)CC(O)COC(c1ccc(OC)cc1)c1ccc(OC)cc1 (centres unmarked)	-32.9%
CNC(=S)NNC(=O)c1cccc(N(C)C)c1	2.36%
Cc1ccc2nc(SCC(=O)NCc3ccco3)nc(=O)n2c1	11.3%
O=C(NCc1cc(C(F)(F)F)cc(C(F)(F)F)c1)C1CC(c2ccc(C(F)(F)F)cc2)=NO1 (centres unmarked)	18.6%
O=C(CCc1ccccc1)Nc1ccc2ccccc2n1	-2.39%
COc1ccc(-n2cc(-c3ccc(OC(F)F)cc3)[n+]3c2CCCCC3)cc1.[Br-]	-52.9%
Cc1cccc2sc(N(CCCN(C)C)C(=O)c3nc4ccccc4s3)nc12.Cl	3.73%
COc1ccccc1NC(CC(=O)c1ccccc1)C(=O)OCC(=O)c1ccc(F)cc1 (centres unmarked)	-11.1%
CC(=O)CC(c1ccccc1)c1c(O)c2ccccc2oc1=O.[Na] (centres unmarked)	15.2%
N=c1c(C(=O)NCC2CCCO2)cc2c(=O)n3ccccc3nc2n1Cc1ccc(Cl)cc1 (centres unmarked)	-81.9%
Cc1cc(C)cc(NC(=O)CCNS(=O)(=O)c2ccc3c(c2)oc(=O)n3C)c1	9.33%
OCC1(Cc2ccccc2)CCN(C2CCN(c3ccccc3F)CC2)CC1	-38.5%
N=c1c2c(ncn1CCCO)Oc1c(ccc3ccccc13)C2c1ccccc1 (centres unmarked)	-20.5%
CCOc1ccc(CN(C)CC(=O)c2c(N)n(Cc3ccccc3)c(=O)n(CC)c2=O)cc1OC	-82.5%
COc1cc(CN2CCC(CO)(CCOc3ccccc3)CC2)cc(OC)c1OC	3.71%
COc1cccc(CNC(=O)c2cc(C3CC3)nc3c2cnn3C(C)C)c1	-0.644%
Cc1ccc(/C=C2/C(=O)NC(=O)N(CCc3ccc(F)cc3)C2=O)o1	2.54%
COc1cc(OC)cc(C(=O)NCC(=O)OC2CCCCC2=O)c1 (centres unmarked)	-1.67%
COc1ccc(CCC(=O)Nc2nc3ccccc3[nH]2)cc1	5.78%

SMILES	hERG current change (%, negative = inhibition) at 1uM
COc1ccc(NC(=O)C2CCN(C(=O)c3ccc(OC)cc3)CC2)cc1	-69.6%
Cc1cccc(CN2C3=NCCCN3c3ccccc32)c1.Cl	-16.9%
Cc1ccc(NC(=O)c2cc(NC(=O)CCC(=O)O)ccc2N2CCCCC2)cc1	11.9%
OCCC1CN(Cc2cccc3nonc23)CCN1Cc1ccsc1 (centres unmarked)	-15.7%
CN1CCN(c2nc(-c3ccncc3)nc3ccccc23)CC1	-64.9%
CCOC(=O)C1(CC2CCCCO2)CCN(Cc2cn[nH]c2-c2cccc(F)c2)CC1 (centres unmarked)	-27.2%
CCOC(=O)C1(Cc2ccc(Cl)cc2)CCN(Cc2cn(CC)nc2C)CC1	-28.5%
COc1ccc(C[C@H]2CN3C(=NC[C@@H]3C(C)C)N2CCNC(=O)CCC2CCCCC2)cc1	-86%
COc1ccc(C(=O)N/N=C/c2ccc(OC)c(COc3ccc(F)cc3)c2)cc1	1.17%
O=C1CC(N2CCC(n3c(=O)[nH]c4ccccc43)CC2)C(=O)N1c1ccc(F)cc1 (centres unmarked)	7.15%
CCOC(=O)N1CCN(CC(=O)Nc2c(C(=O)OC)[nH]c3ccccc23)CC1	7.01%
COc1ccc(-c2cc(C(=O)NCCc3ccc(S(N)(=O)=O)cc3)c3ccccc3n2)cc1	11.6%
O=C(CCC(=O)N1CCOc2ccc(Cl)cc21)NCCCN1CCC(Cc2ccccc2)CC1	-64.7%
CCNC1=C(Cl)C(=O)c2ccccc2C1=O	14.3%
COc1ccc(C(=O)NCc2nnc(SCC(=O)NCc3ccco3)o2)cc1OC	14.2%
Cc1[nH]c2ccccc2c1C(=O)/C=C/c1ccccc1Cl	14.6%
COc1ccc(CN2C3CCC2CC(NC(=O)c2cccc(F)c2)C3)cc1 (centres unmarked)	-81.1%
Nc1nccnc1C(=O)N/N=C/c1ccco1	13.2%
OCC1(CCc2ccccc2)CCCN(CCCc2ccccc2)C1 (centres unmarked)	-57.6%
O=C(NCc1ccccc1)c1ccc(NC(=O)c2ccco2)cc1	5.4%
CCOC(=O)/C(C#N)=C\c1c(C)cc(C)c(COC(C)=O)c1C	15.6%
Clc1ccc(/C=N/Nc2nnc(-c3ncc[nH]3)c3ccccc23)cc1	4.89%
COc1ccc(C(=O)NC(=O)NC2(C(Cl)(Cl)Cl)OCCO2)cc1	8.1%

SMILES	hERG current change (%, negative = inhibition) at 1uM
COC(=O)c1[nH]c2ccccc2c1NC(=O)C(C)N1CCOCC1 (centres unmarked)	9.91%
Cc1ccc(NC(=O)/C(=C\c2cccc([N+](=O)[O-])c2)NC(=O)c2cccs2)cc1	4.59%
CC1C(=O)NC(=O)C1c1ccccc1 (centres unmarked)	13.3%
Cc1ccc2oc(=O)cc(CN3CCN(Cc4ccccc4)CC3)c2c1	-18.6%
CCN(CC(=O)NCc1ccc(F)cc1)C(=O)CN1CCN(c2ccc(OC)cc2)CC1.O=C(O)C(=O)O	-21.1%
COc1ccc(S(N)(=O)=O)cc1C(=O)NCCCN1CCN(c2ccccc2OC)CC1.CS(=O)(=O)O	4.07%
O=C(Nc1ccccc1SCC1CSc2nc3ccccc3c(=O)n21)c1ccccc1Cl (centres unmarked)	-53.2%
O=[N+]([O-])c1ccc(NC(=S)N/C(=N/CS(=O)(=O)c2ccccc2)c2ccccc2)cc1	11%
CCCCc1c(O)nc2sccn2c1=O	5.53%
Clc1ccc(SCCOCCN2CCCCC2)cc1.O=C(O)C(=O)O	-61.1%
O=C(Nc1nccs1)c1nc[nH]c1C(=O)N1CCc2ccccc2C1	3.14%
Cc1ccc(C(=O)NCCCNCCCNC(=O)c2ccc(C)nc2)cn1	-10.3%
Cc1ccc(Oc2nc(C(F)(F)F)nc3ccccc23)cc1	6.66%
Cc1ccc(S(=O)(=O)N2CCN(C(=O)c3nn(C(C)C)c(=O)c4ccccc34)CC2)cc1C	5.96%
COc1ccc(-n2c(-c3ccc(Br)cc3)c[n+]3c2CCc2ccccc2-3)cc1.[Br-]	-90.6%
COc1ccccc1NC(=S)NC1CCCC1	14.8%
O=C(CN1CCN(c2ccc(Cl)cc2)CC1)NCc1ccccc1	-23.6%
COc1cc2ccccc2cc1C(=O)N1CC(C)CC(C)C1 (centres unmarked)	-3.89%
Cc1ccc(C)c(OCC(O)CN2CCc3ccccc3C2)c1C.Cl (centres unmarked)	-56.1%
O=C(Cc1ccccc1)N1CCN(C/C=C/c2ccccc2)CC1	-6.02%
